Data: PubChem BioAssay (Tox21)
A number with no mark means an inactive call. Results filed as inconclusive are left out. Entries that show only a call come without a potency. Activity calls are given as the source filed them. Unless noted, the call rests on the fitted dose curve; in most records, active means well fitted curve in the direction sought with a large enough effect in the repeat runs; inconclusive means weak or mixed curves; inactive means no such curve, though single readings can be large; an effect the other way counts as inactive or inconclusive.

What was measured:
[1] = qHTS assay to identify small molecule antagonists of the estrogen related receptor (ERR) signaling pathway from Tox21 library - cell viability counter screen (AID 1224834); further: nearly all actives have a fitted effect of over 30% in size
Outline: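 After 17.5 h of compound exposure at 37 C, ERR cells are incubated with CellTiter-Fluor for 30 min and fluorescence intensity serves as the viability measure.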

[2] = target: Luciferin 4-monooxygenase (Photinus pyralis) (UniProt P08659); assay: qHTS assay to identify small molecule inhibitors of firefly luciferase (AID 1224835); further: nearly all actives have a fitted effect of over 25% in size; further: potency means the concentration at half of the fitted maximal effect
Outline: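 Biochemical qHTS: compounds run as interplate titrations against purified firefly enzyme, with D-luciferin and ATP each at its KM concentration. Light output recorded by CCD imaging.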

[3] = qHTS assay to identify small molecule agonists of the constitutive androstane receptor (CAR) signaling pathway - cell viability counter screen (AID 1224836); further: nearly all actives have a fitted effect of over 45% in size
Outline: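 HepG2 cells stably carrying hCAR and a CYP2B6-2.2kb reporter were plated 4 h, then given compounds at 15 concentrations plus PK11195 (final 0.75 uM). After 23 h at 37 C, viability was read by CellTiter-Fluor fluorescence.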

[4] = qHTS assay to identify small molecule antagonists of the constitutive androstane receptor (CAR) signaling pathway - cell viability counter screen (AID 1224837); further: nearly all actives have a fitted effect of over 45% in size
Outline: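 Counter screen run in HepG2-CYP2B6-hCAR cells: 4 hr settle, compound titration (15 concentrations) with 50 nM CITCO, 23 hr at 37 C/5% CO2, CellTiter-Fluor fluorescence.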

[5] = target: Nuclear receptor subfamily 1 group I member 3 (Homo sapiens) (UniProt Q14994); assay: qHTS assay to identify small molecule antagonists of the constitutive androstane receptor (CAR) signaling pathway (AID 1224838); further: nearly all actives have a fitted effect of over 40% in size
Outline: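 Cell line: HepG2 double-stable for hCAR and CYP2B6-2.2kb reporter. Agonist: CITCO, 50 nM final. Compounds: 15 concentrations, 24 h, 37 C. Detection: ONE-Glo luminescence.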

[6] = target: Nuclear receptor subfamily 1 group I member 3 (Homo sapiens) (UniProt Q14994); assay: qHTS assay to identify small molecule agonists of the constitutive androstane receptor (CAR) signaling pathway (AID 1224839);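 further: HepG2 cells stably carrying human CAR and a CYP2B6 luciferase reporter; nearly all actives have a fitted effect of over 15% in size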
Outline: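 HepG2 cells stably expressing hCAR and a CYP2B6-2.2kb luciferase reporter were treated with compounds at 15 concentrations plus 0.75 uM PK11195 (final) for 24 h at 37 C; luminescence was read after ONE-Glo addition.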

[7] = qHTS assay to identify small molecule antagonists of the estrogen related receptor signaling pathway with the pleiotropic PPARgamma coactivator (PGC) from Tox21 10K library - cell viability counter screen (AID 1224840; active means well fitted cell-killing curve with a large enough effect in the repeat runs, not every such curve was filed as active; further: nearly all actives have a fitted effect of over 40% in size)
Outline: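 Following seeding of 2,000 PGC/ERR cells/well and 6 hours' incubation, test compounds were delivered in DMSO. The plates then sat 17.5 hours at 37 C before a fluorogenic live-cell protease reagent (CellTiter-Fluor) was read after 30 min.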

[8] = target: Thyrotropin receptor (Homo sapiens) (UniProt P16473); assay: qHTS assay to identify small molecule agonists of the thyroid stimulating hormone receptor (TSHR) signaling pathway (AID 1224843; calls by dose curve; further: nearly all actives have a fitted effect of over 45% in size; further: potency means the concentration at half of the fitted maximal effect)
Outline: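 TSHR-HEK293 cells in agonist mode, 30 min room-temperature step, then cAMP measured by competitive HTRF (cAMP-d2 with anti-cAMP cryptate) after 1 h at room temperature. Tested at 15 concentrations in triplicate.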

[9] = qHTS assay to identify small molecule agonists of the hypoxia (HIF-1) signaling pathway - cell viability counter screen (AID 1224844; calls by dose curve; further: nearly all actives have a fitted effect of over 50% in size)
Outline: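 Cells (HRE-bla ME-180, 2,000 per well) sat 5 hrs at 37C, got compound for 17 hrs, were read for CCF4-AM FRET, and were finally lysed with CellTiter-Glo for a 30 min room-temperature luminescence read.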

[10] = qHTS assay to identify small molecule agonists of H2AX - cell viability counter screen (AID 1224847; calls by dose curve; further: top concentration of the series differs between compounds; nearly all actives have a fitted effect of over 30% in size)
Outline: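 Wild-type CHO-K1 cells (10% FBS medium) were plated overnight at 37C, exposed to compounds at 15 concentrations for 3 hr at 37C (0.76% DMSO final), and viability was read as CellTiter-Glo luminescence after 30 min at room temperature.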

[11] = qHTS RealTime-Glo MT Cell Viability Assay in HepG2 cells - 24 hour (AID 1224867); further: nearly all actives have a fitted effect of over 50% in size
Outline: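 Cell number in HepG2 cultures estimated from NanoLuc luminescence generated by metabolic reduction of a prosubstrate by living cells. The homogeneous, nonlytic format allowed repeated reads at 0, 8, 16, 24, 32 and 40 h of compound exposure.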

[12] = A CellTox Green Cytotoxicity Assay to monitor cytotoxicity in HEK293 cells - 0 hour (AID 1224869); further: nearly all actives have a fitted effect of over 50% in size
Outline: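 Fluorescence intensity, read at 0, 8, 16, 24, 32 and 40 h of compound treatment, reflected dye binding to DNA of dead HEK293 cells; compounds (23 nL, DMSO) were added 5 h after plating cells with reagent.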

[13] = qHTS RealTime-Glo MT Cell Viability Assay in HepG2 cells - 40 hour (AID 1224870); further: nearly all actives have a fitted effect of over 50% in size; further: potency means the concentration at half of the fitted maximal effect
Outline: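 HepG2 cells (600/well) mixed with RealTime-Glo MT reagent, settled 5 h at 37 C/5% CO2 before compound addition. Nonlytic NanoLuc luminescence from viable-cell prosubstrate reduction read repeatedly during 40 h treatment at 37 C.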

[14] = qHTS assay to identify small molecule agonists of H2AX (AID 1224845; active means well fitted activation curve with a large enough effect in the signal ratio in the repeat runs, not every such curve was filed as active; the % refers to the signal ratio)
Outline: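 Wild-type CHO-K1 cells, plated overnight, exposed 3hr at 37C to 15 concentrations (0.76% DMSO final). Lysed, then HTRF anti-pH2AX (S139) cryptate and anti-H2AX-d2 antibodies, 24 hr room temperature; 665/620 nm emission read.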

[15] = qHTS RealTime-Glo MT Cell Viability Assay in HEK293 cells - 32 hour (AID 1224868)
Outline: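 Homogeneous bioluminescent viability format in HEK293 cells (600 cells/well). Following 5 h at 37 C/5% CO2, 23 nL compound was pintooled; the signal was measured repeatedly during 40 h incubation.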

[16] = qHTS assay to identify small molecule agonists of the hypoxia (HIF-1) signaling pathway (AID 1224846; active means well fitted activation curve with a large enough effect in the signal ratio in the repeat runs, not every such curve was filed as active; the % refers to the signal ratio)
Outline: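 A low-serum medium (0.5% dialyzed FBS) holding 2,000 HRE-bla ME-180 cells per well is preincubated for 5 hrs, dosed with compounds by pintool, and kept a further 17 hrs at 37C, 5% CO2 before CCF4-AM FRET detection of beta-lactamase.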

[17] = qHTS assay to identify small molecule antagonists of the estrogen related receptor signaling pathway with the pleiotropic PPARgamma coactivator (PGC) from Tox21 10K library (AID 1224841; call rule not given here)
Outline: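 qHTS antagonist format: PGC/ERR cells, 2k/well, compound in DMSO by pin transfer after 6 h attachment, 18 h treatment at 37 C, One-Glo luminescence read at 30 min.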

[18] = qHTS assay to identify small molecule agonists of the estrogen related receptor signaling pathway with the pleiotropic PPARgamma coactivator (PGC) from Tox21 10K library (AID 1224842); further: nearly all actives have a fitted effect of over 15% in size
Outline: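 PGC/ERR reporter cell line, 2,000 cells per well, incubated 6 h at 37 C before 23 nL compound in DMSO was added. After 18 h at 37 C, One-Glo luminescence read following 30 min at room temperature.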

[19] = qHTS assay to identify small molecule antagonists of the estrogen related receptor (ERR) signaling pathway from Tox21 library (AID 1224848); further: nearly all actives have a fitted effect of over 50% in size
Outline: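 ERR reporter cell line (from NTP) seeded 2,000 cells/well, rested 6 h at 37 C/5% CO2, then pin-dosed with compounds in DMSO. After 18 h at 37 C, ONE-Glo added; luminescence read after 30 min at room temperature.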

[20] = qHTS assay to identify small molecule agonists of the estrogen related receptor (ERR) signaling pathway from Tox21 library (AID 1224849; calls by dose curve; further: nearly all actives have a fitted effect of over 15% in size); conditions: ERR reporter cell line, ONE-Glo luciferase, 18 h; at 92.4 µM (top of the series) unless noted
Outline: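 Screening used an NTP-provided ERR luciferase cell line. Compounds in DMSO were added 6 h after seeding and left 18 h at 37 C before a 30 min ONE-Glo step and luminescence reading.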

Sequence of Thyrotropin receptor (Homo sapiens) (P16473 whole entry, looked up): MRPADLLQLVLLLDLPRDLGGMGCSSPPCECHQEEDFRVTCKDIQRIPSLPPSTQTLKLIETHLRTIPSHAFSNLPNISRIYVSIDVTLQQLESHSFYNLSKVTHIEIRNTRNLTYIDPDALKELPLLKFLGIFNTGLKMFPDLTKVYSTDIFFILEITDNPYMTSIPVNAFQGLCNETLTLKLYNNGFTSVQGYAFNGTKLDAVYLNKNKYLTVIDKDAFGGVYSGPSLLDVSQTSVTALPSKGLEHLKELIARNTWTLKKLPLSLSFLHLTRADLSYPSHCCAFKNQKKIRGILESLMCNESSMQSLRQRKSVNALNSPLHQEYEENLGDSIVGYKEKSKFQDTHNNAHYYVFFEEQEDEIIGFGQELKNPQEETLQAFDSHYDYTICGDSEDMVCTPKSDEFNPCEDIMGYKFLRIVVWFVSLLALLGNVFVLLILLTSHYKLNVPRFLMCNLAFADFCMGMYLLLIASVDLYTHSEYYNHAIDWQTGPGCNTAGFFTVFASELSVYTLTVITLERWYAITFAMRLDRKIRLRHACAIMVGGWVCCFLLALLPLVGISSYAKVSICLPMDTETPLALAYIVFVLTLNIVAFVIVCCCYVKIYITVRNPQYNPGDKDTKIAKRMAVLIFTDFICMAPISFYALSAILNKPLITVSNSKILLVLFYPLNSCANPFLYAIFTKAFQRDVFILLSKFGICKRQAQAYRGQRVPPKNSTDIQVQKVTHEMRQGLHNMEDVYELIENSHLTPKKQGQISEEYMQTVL
Sequence of Nuclear receptor subfamily 1 group I member 3 (Homo sapiens) (Q14994 whole entry, looked up): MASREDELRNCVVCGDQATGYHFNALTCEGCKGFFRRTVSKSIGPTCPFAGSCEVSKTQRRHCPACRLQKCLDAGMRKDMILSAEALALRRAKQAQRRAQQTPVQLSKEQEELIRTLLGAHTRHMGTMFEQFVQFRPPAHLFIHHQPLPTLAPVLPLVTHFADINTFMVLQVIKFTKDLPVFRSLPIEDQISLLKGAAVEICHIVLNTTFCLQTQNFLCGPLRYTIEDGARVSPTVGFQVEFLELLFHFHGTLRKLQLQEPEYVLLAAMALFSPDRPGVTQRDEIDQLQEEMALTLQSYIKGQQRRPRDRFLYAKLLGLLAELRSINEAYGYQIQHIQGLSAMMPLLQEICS
Sequence of Luciferin 4-monooxygenase (Photinus pyralis) (P08659 whole entry, looked up): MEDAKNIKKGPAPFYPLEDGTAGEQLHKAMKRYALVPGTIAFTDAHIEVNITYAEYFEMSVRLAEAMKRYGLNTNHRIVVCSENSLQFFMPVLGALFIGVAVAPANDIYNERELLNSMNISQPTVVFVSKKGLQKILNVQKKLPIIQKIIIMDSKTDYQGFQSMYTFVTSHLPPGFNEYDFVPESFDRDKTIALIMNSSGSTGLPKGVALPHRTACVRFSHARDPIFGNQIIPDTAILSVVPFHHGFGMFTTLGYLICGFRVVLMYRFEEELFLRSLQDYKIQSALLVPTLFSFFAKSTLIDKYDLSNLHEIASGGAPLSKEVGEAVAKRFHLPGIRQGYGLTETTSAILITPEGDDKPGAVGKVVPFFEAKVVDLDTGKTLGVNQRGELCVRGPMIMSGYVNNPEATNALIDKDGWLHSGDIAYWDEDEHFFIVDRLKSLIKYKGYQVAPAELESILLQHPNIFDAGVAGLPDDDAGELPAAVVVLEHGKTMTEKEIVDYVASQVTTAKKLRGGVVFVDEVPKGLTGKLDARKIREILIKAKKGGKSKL

Structure (SMILES)	Potency [1]	Potency [2]	Potency [3]	Potency [4]	Potency [5]	Potency [6]	Potency [7]	Potency [8]	Potency [9]	Potency [10]	Potency [11]	Potency [12]	Potency [13]	Potency [14]	Potency [15]	outcome [16]	Potency [17]	Potency [18]	Potency [19]	activity change, positive = activation [20]
c1ccc(-c2nc[nH]c2-c2ccccc2)cc1	inactive	inactive	inactive	inactive	inactive	inactive	inactive	inactive	inactive	inactive	inactive	inactive	inactive	–	–	–	–	–	–	–
O=C(O)/C=C/c1cnc[nH]1	inactive	inactive	inactive	inactive	inactive	inactive	–	inactive	inactive	inactive	inactive	inactive	inactive	inactive	inactive	–	–	–	–	–
CC[C@H](C)[C@@H](C(=O)O)n1sc2ccccc2c1=O	inactive	17.8 µM (active)	inactive	inactive	inactive	inactive	inactive	inactive	–	inactive	–	inactive	30.9 µM (active)	inactive	–	inactive	–	–	–	–
CC1(C)[C@H]2CC[C@]1(C)[C@H](O)C2	inactive	inactive	inactive	inactive	inactive	–	inactive	inactive	inactive	–	inactive	inactive	inactive	–	inactive	inactive	–	–	–	–
CC(C)(C)c1ccc(S)cc1	inactive	inactive	inactive	inactive	inactive	–	inactive	inactive	inactive	inactive	inactive	inactive	inactive	–	–	inactive	–	–	–	–
CC(Cc1cccc(C(F)(F)F)c1)NCCOC(=O)c1ccccc1 (centres undefined)	inactive	inactive	inactive	inactive	inactive	inactive	–	inactive	inactive	–	inactive	inactive	inactive	–	–	inactive	–	–	–	–
N[C@H]1C(O)O[C@H](CO)[C@H](O)[C@@H]1O (some centres undefined)	inactive	inactive	inactive	inactive	inactive	inactive	–	inactive	inactive	–	inactive	inactive	inactive	inactive	inactive	inactive	inactive	inactive	inactive	1.03%
O=C1Nc2cc(Cl)ccc2Oc2ccccc21	inactive	inactive	inactive	inactive	inactive	–	inactive	inactive	inactive	inactive	inactive	inactive	inactive	–	–	inactive	–	–	–	–
CN(C)CC[C@@H](c1ccc(Br)cc1)c1ccccn1	inactive	inactive	inactive	inactive	inactive	inactive	inactive	–	–	inactive	inactive	inactive	inactive	inactive	inactive	–	–	–	–	–
CC(C)NCC(O)c1cc(O)cc(O)c1 (centres undefined)	inactive	inactive	inactive	inactive	inactive	–	–	10.6 µM (active)	inactive	inactive	inactive	inactive	inactive	–	inactive	inactive	–	inactive	inactive	10.5% [at 42.5 µM]
Cc1cccc(C(C)(C)C)c1O	inactive	inactive	inactive	inactive	inactive	inactive	inactive	–	inactive	–	inactive	inactive	inactive	inactive	inactive	inactive	–	–	–	–
CCN(CC)C(C)=O	inactive	inactive	inactive	inactive	inactive	inactive	–	inactive	inactive	–	inactive	inactive	inactive	inactive	inactive	inactive	inactive	inactive	inactive	2.9%
C#CCOC(=O)[C@@H](C)Oc1ccc(Oc2ncc(Cl)cc2F)cc1	inactive	inactive	inactive	inactive	inactive	inactive	–	–	inactive	inactive	inactive	inactive	inactive	–	inactive	inactive	inactive	–	inactive	-13.6%
CCCCCCOC(=O)CCC	inactive	inactive	inactive	inactive	inactive	inactive	inactive	inactive	–	inactive	inactive	inactive	inactive	inactive	inactive	–	–	–	–	–
CCC(=O)OC(C)(C)C1CC=C(C)CC1 (centres undefined)	inactive	inactive	inactive	inactive	inactive	inactive	–	inactive	–	inactive	inactive	inactive	inactive	inactive	–	inactive	inactive	inactive	inactive	-6.48%
Cc1ccc(C(C)c2ccc(C)c(C)c2)cc1C	inactive	inactive	inactive	inactive	inactive	inactive	inactive	–	inactive	–	inactive	inactive	inactive	–	inactive	–	–	–	–	–
CN1CCC(OC(c2ccccc2)c2ccccc2)CC1	inactive	inactive	inactive	inactive	inactive	–	inactive	inactive	inactive	inactive	inactive	inactive	inactive	inactive	inactive	inactive	–	–	–	–
ClC(Cl)(Cl)c1ccc(C(Cl)(Cl)Cl)cc1	inactive	inactive	inactive	inactive	inactive	inactive	inactive	inactive	–	–	inactive	inactive	inactive	–	inactive	inactive	–	–	–	–
CC(=O)c1c(C)c([N+](=O)[O-])c(C(C)(C)C)c([N+](=O)[O-])c1C	inactive	inactive	inactive	inactive	inactive	–	–	6.11 µM (active)	inactive	–	inactive	inactive	inactive	inactive	inactive	–	–	–	–	–
